Inhibition data for 1 compound are collected here from PubChem BioAssay AID2766 (Sanford-Burnham Center for Chemical Genomics, 2010).

Broadly, the inhibition is the change of the read-out against control, counted positive when it falls.

The target in the test is Apelin receptor (Homo sapiens) (UniProt P35414). The experiment in a line: APJ antagonists blocking beta-arrestin recruitment, confirmation, cell-based, luminescence, single concentration, uHTS hits (AID 2766). The settings on record: antagonist mode, at 20 µM, active compounds read high. Background: Arrestin recruitment assays detect the binding of arrestin to an activated receptor.

This is one part of the list. A number with no mark means an inactive call. Rule as the data show it: active = inhibition above about 50%; inactive = the rest.

Sequence of Apelin receptor (Homo sapiens) (P35414 whole entry, looked up): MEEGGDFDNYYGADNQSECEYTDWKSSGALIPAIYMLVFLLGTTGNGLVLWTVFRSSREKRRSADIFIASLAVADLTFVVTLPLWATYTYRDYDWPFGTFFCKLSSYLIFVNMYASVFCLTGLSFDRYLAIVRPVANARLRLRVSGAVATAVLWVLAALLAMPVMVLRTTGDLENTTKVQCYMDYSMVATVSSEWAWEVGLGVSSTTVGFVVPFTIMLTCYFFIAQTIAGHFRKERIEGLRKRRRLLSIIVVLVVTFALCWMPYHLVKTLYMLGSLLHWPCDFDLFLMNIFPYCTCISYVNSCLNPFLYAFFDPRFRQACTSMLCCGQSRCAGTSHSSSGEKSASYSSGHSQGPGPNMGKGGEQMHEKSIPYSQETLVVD

`CCOC(=O)c1c(N)n(Cc2ccccc2)c2nc3ccccc3nc12`: the inhibition was 35%.
